Screening data as filed in PubChem.
Rows were chosen to be rich in hits. Some 12% of all compounds tested hit in one or more screens of this group.
HP1b chromo inh = HP1-beta chromodomain-methylated histone interaction inhibition. AlphaScreen HP1-beta / biotin-H3K9me3 peptide binding. Potency, µM (doses to about 114 µM), most hits filed as inhibitors. P83916. 390,000 tested, 0.56% active; further: nearly all actives have a fitted effect of over 70% in size
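Compound inhibition of the preformed complex between 50 nM HP1-beta and 50 nM biotinylated H3K9me3 peptide was read by AlphaScreen. Buffer was PBS pH 7.4 with 0.01% Tween-20. Incubations ran 30 min at room temperature, with 10 ug/mL donor/acceptor beads.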
JMJD2A Tudor inh = blocks the human JMJD2A Tudor domain; 390,000 tested, 4.4% active; AlphaScreen JMJD2A-Tudor / H3K4me3 peptide binding; O75164; Potency, µM (highest dose often 114 µM), actives largely listed as inhibitors; further: nearly all actives have a fitted effect of over 50% in size
BAZ2B inh = inhibitors of human BAZ2B bromodomain. AlphaScreen BAZ2B-H3K14Ac peptide displacement. Q9UIF8. Potency, µM (top dose mostly 114 µM), actives largely listed as inhibitors. 360,000 tested, 4.4% active; further: nearly all actives have a fitted effect of over 60% in size
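In this displacement format the biotinylated H3(5-23) peptide acetylated at Lys14 serves as ligand at 50 nM, with BAZ2B at 50 nM in PBS pH 7.4 containing 0.01% Tween-20. Donor and acceptor beads are 10 ug/mL final.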
G9a inh = blocks human histone lysine methyltransferase G9a | G9a H3K9 monomethylation, AlphaScreen, 2 h | AID 504332 | Q96KQ7 | 350,000 tested, 8.8% active | Potency, µM (doses to about 102 µM), hits mostly inhibitors; further: nearly all actives have a fitted effect of over 75% in size
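Step 1: enzyme (final 20 nM) with compound, 15 min RT. Step 2: substrate peptide 500 nM and SAM 20 uM, 2 h RT. Step 3: anti-H3K9me1 antibody and AlphaScreen beads, 10 min, then plate read.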
Sfp inh = blocks B. subtilis Sfp PPTase activity; Biochemical Sfp PPTase activity, qHTS; Potency, µM, usual class: inhibitors; 310,000 tested, 3.5% active; AID 1490;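 further: the enzyme is Sfp with the accession as filed and its product quenches rhodamine fluorescence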
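Fluorescence-quenching assay: 15 nM Sfp-PPTase preincubated 15 min at room temperature with compound, then 5 uM rhodamine-CoA and 12.5 uM BHQ-2-labelled YbbR peptide added. Fluorescence (ex 525/em 598 nm) read at start and after 30 min; difference gives rate.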
Large screens that a line does not name were inactive; ! = a repeat was not active. The call rests on the fitted dose curve; in most records, active means well fitted curve in the direction sought with a large enough effect; inconclusive means small, poorly fitted or top-dose-only effect, or another doubt; inactive means no such curve, though single readings can be large; an effect the other way counts as inactive or inconclusive.

COC(=O)C(C(=O)OC)C1c2ccccc2C=C(C)N1C(=O)OC (stereo unspecified)	none (no result: HP1b chromo inh, JMJD2A Tudor inh, BAZ2B inh, G9a inh)
CCCOC(=S)N/C(=N\S(=O)(=O)c1ccccc1)c1ccccc1	G9a inh 10µM, Sfp inh 15.8µM
Cc1cc(/C=C2/NC(=O)N(Cc3ccccc3F)C2=O)c(C)n1C(C)C	BAZ2B inh inconclusive, G9a inh inconclusive
Cc1cc(NC(=O)CN2CC3CC(C2)c2cccc(=O)n2C3)nc2c1c(=O)oc1ccccc12 (stereo unspecified)	BAZ2B inh inconclusive, G9a inh 35µM (no result: HP1b chromo inh, JMJD2A Tudor inh)
CCN(CC)c1ccc(/C=N/N2CCN(Cc3ccccc3Cl)CC2)c(O)c1	HP1b chromo inh inconclusive, JMJD2A Tudor inh 32µM, BAZ2B inh 10µM, G9a inh 11µM
CC(=O)N1CCC(=NNc2ccnc3cc(Cl)ccc23)CC1	BAZ2B inh inconclusive, G9a inh 28.2µM
NS(=O)(=O)c1cc(C(=O)NC2CCSc3ccccc32)ccc1Cl (stereo unspecified)	HP1b chromo inh 2.24µM, JMJD2A Tudor inh 0.794µM, BAZ2B inh inconclusive, G9a inh 1.58µM
COC(=O)c1ccc2c(=O)n(Cc3ccc(C(=O)NCCCN4CCOCC4)cc3)c(=S)[nH]c2c1	G9a inh inconclusive
Cc1cc2c(c(=O)n1Cc1cccnc1)C(Cc1ccccc1)C(C#N)=C(N)O2 (stereo unspecified)	G9a inh inconclusive
CCOc1ccc2ccccc2c1C1NC(=O)N(C)C(C)=C1C(=O)OCCOC (stereo unspecified)	none
NCCS(=O)O	G9a inh 19µM! (no result: HP1b chromo inh, JMJD2A Tudor inh, BAZ2B inh)
C(=N\NCc1ccccc1)/c1ccc2ncccc2c1	none
CCOc1ccc(N=C2NN=C(c3cc(C)n(CC4CCCO4)c3C)CS2)cc1 (stereo unspecified)	HP1b chromo inh inconclusive, JMJD2A Tudor inh inconclusive, BAZ2B inh 70.8µM, G9a inh 15.8µM, Sfp inh 56.2µM
CCCCCCCN1N=C(C)C(C(=O)c2ccccc2)C1=O (stereo unspecified)	JMJD2A Tudor inh 50.1µM, BAZ2B inh inconclusive, G9a inh inconclusive
COc1ccc(C2c3ccc(O)cc3Oc3ncn4nc(-c5cccnc5)nc4c32)cc1OC (stereo unspecified)	none
Cc1cc(C(=O)NC(Cc2ccccc2)C(=O)O)c(C)o1 (stereo unspecified)	G9a inh 71µM
CC1CCN(S(=O)(=O)c2ccc3c(c2)N(CC(=O)NCc2ccccc2)C(=O)CO3)CC1	none (no result: Sfp inh)
Nc1ccc2nc3c(=O)n(CCc4ccccc4)c(=O)[nH]c3nc2c1	none (no result: G9a inh)
CC(=O)OCC(=O)c1ccc2ccn(C(C)=O)c2c1	none
CC1CCN(Cc2c(O)ccc3c2O/C(=C\c2ccco2)C3=O)CC1	BAZ2B inh 50µM, G9a inh 5.6µM, Sfp inh inconclusive
CCCCN1CCC[C@@H]1CNC(=O)c1cc(C#N)c2ccccc2c1OC	none (no result: HP1b chromo inh, JMJD2A Tudor inh, BAZ2B inh, G9a inh)
Cc1ccc(C)c(OCC(=O)Nc2ccc(N3CCOCC3)cc2N2CCOCC2)c1	JMJD2A Tudor inh inconclusive, BAZ2B inh inconclusive, G9a inh inconclusive (no result: Sfp inh)
COCC(=O)N(C)c1nnc(-c2ccc([N+](=O)[O-])cc2)s1	none
CC(C)C(=O)N1CCN(c2ccccc2NC(=S)NC(=O)/C=C/c2ccco2)CC1	none (no result: BAZ2B inh, G9a inh, Sfp inh)
COc1ccccc1-c1n[nH]c(=S)n1N	JMJD2A Tudor inh inconclusive, BAZ2B inh inconclusive, G9a inh 13µM, Sfp inh 45µM
Cc1cc(=O)n(Cc2ccccc2)c2ccccc12	BAZ2B inh inconclusive
CC1=CC(=O)C(C(C)C)=C/C1=N/OC(=O)c1cccc([N+](=O)[O-])c1	Sfp inh inconclusive
COc1ccc(CNC(=O)C(=O)NCC(c2cccs2)S(=O)(=O)c2cccs2)cc1 (stereo unspecified)	none (no result: Sfp inh)
Cc1ccc(Cl)cc1NC(=O)CN(C)S(=O)(=O)c1ccc2c(c1)n(C)c(=O)c(=O)n2C	none (no result: Sfp inh)
CC(NCC1COc2ccccc2O1)C1COc2ccccc2O1 (stereo unspecified)	JMJD2A Tudor inh 4µM, BAZ2B inh inconclusive, Sfp inh inconclusive
Cc1cc(Cl)c(OCCCNCc2ccccc2)c(Br)c1	JMJD2A Tudor inh inconclusive, BAZ2B inh inconclusive, G9a inh 11µM, Sfp inh inconclusive
O=C(Oc1ccc2c(=O)c(Oc3ccc4ccccc4c3)coc2c1)c1cncc(Br)c1	none
COc1ccc(-c2n[nH]c(=S)n2/N=C/C=C/c2ccccc2OC)cc1	JMJD2A Tudor inh 79µM, G9a inh 1.3µM
Cc1cc(=O)[nH]c(SCC(=O)N2CCN(c3ccccc3)CC2)n1	none (no result: Sfp inh)
O=C1c2ccccc2C(=O)N1c1cnc2ccccc2c1	none (no result: HP1b chromo inh, BAZ2B inh, G9a inh, Sfp inh)
CC(C)(C)c1cc[n+](C2=C([O-])c3ccccc3C(=O)/C2=N\S(=O)(=O)c2cccs2)cc1	none (no result: G9a inh)
CC(C)(C)CNc1nc(C#N)nc(Nc2ccccc2)n1	none (no result: HP1b chromo inh, BAZ2B inh, G9a inh, Sfp inh)
Cc1[nH]n(-c2ccccc2)c(=O)c1C(c1cccc([N+](=O)[O-])c1)c1c(C)[nH]n(-c2ccccc2)c1=O	JMJD2A Tudor inh inconclusive, BAZ2B inh 28µM, G9a inh 35µM
CCN(CCCNC(=O)CNC(=O)c1nn(-c2ccc(OC)c(OC)c2)c(=O)c2ccccc12)c1ccccc1	JMJD2A Tudor inh inconclusive, G9a inh inconclusive
CC(=O)N1CCc2c(sc(NC(=O)CS(=O)(=O)c3ccc(F)cc3)c2C(N)=O)C1	G9a inh 50µM (no result: Sfp inh)
COc1cccc(CN2CCN(Cc3[nH]c4ccccc4c3C)CC2CCO)c1 (stereo unspecified)	JMJD2A Tudor inh inconclusive, BAZ2B inh 35µM, G9a inh inconclusive
C/C(=N\NC(=O)c1cc(C)nc2ccccc12)c1ccccn1	JMJD2A Tudor inh 20µM, BAZ2B inh 7.9µM (no result: Sfp inh)
CSc1ccccc1C(=O)Nc1ccc(C)cc1C	G9a inh inconclusive
Cc1sc(NC(=O)/C=C/C(=O)O)c(C(N)=O)c1-c1ccc(C(C)(C)C)cc1	G9a inh inconclusive
Cc1ccc([N+](=O)[O-])cc1S(=O)(=O)Nc1ccc(C(=O)NCC2CCCO2)cc1 (stereo unspecified)	none (no result: Sfp inh)
COC(=S)N/C(=N\S(=O)(=O)c1ccc(Cl)cc1)c1ccccc1	G9a inh 25.1µM, Sfp inh 22.4µM
Cc1cc(C)c(S(=O)(=O)N2CCN(C(=O)N(C)C)CC2)c(C)c1	BAZ2B inh inconclusive, Sfp inh 7.08µM (no result: G9a inh)
CCOC(=O)CN1CC23C=CC(O2)C(C(=O)NC2CCCCC2)C3C1=O (stereo unspecified)	none (no result: HP1b chromo inh)
Cc1cc(NS(=O)(=O)c2ccc(NC(=S)NC(=O)c3ccncc3)cc2)no1	G9a inh inconclusive
O=S(=O)(Nc1ccc2nc(C(F)(F)F)[nH]c2c1)c1ccccc1	none
CCOc1ccccc1-n1ccnc(NCc2ccc(F)cc2)c1=O	none (no result: Sfp inh)
O=C(c1ccco1)N1CCC[C@@]2(CCN(Cc3ccccc3)C2)C1	none (no result: HP1b chromo inh, JMJD2A Tudor inh, BAZ2B inh)
CN1CCN(C(=S)C(=O)NCc2ccccc2)CC1	none
Cc1ccc(N2C(=O)C(CC(=O)Nc3cccc(F)c3)N(C3CC3)C2=O)cc1 (stereo unspecified)	G9a inh 44.7µM
O=C(N=C1c2ccccc2CN1c1ccc(F)cc1)c1ccc(Cl)nc1	G9a inh 22µM
Cc1ccc(S(=O)(=O)N(C)C)cc1NC(=O)CSc1nc2ncc(Cl)cc2[nH]1	G9a inh 35µM (no result: Sfp inh)
